PubChem BioAssay (NCATS)
Inconclusive results are not listed. Active and inactive are the calls of the source. Unless noted, the call rests on the fitted dose curve; in most records, active means well fitted curve in the direction sought with a large enough effect; inconclusive means small, poorly fitted or top-dose-only effect, or another doubt; inactive means no such curve, though single readings can be large; an effect the other way counts as inactive or inconclusive.

Columns and labels:
[1] = target: Aldehyde dehydrogenase, mitochondrial (Homo sapiens) (UniProt P05091); assay: qHTS for Inhibitors of the Aldehyde Dehydrogenase Family (ALDH2) Confirmatory screens (AID 2061303; active means well fitted inhibition curve with a large enough effect; title and protocol of this record describe different tests; further: nearly all actives have a fitted effect of over 45% in size; further: potency means the concentration at half of the fitted maximal effect)
[2] = target: Aldehyde dehydrogenase, mitochondrial (Homo sapiens) (UniProt P05091); assay: qHTS for Inhibitors of the Aldehyde Dehydrogenase Family (ALDH2) Primary screen (AID 2061308); further: nearly all actives have a fitted effect of over 55% in size; further: potency means the concentration at half of the fitted maximal effect
[3] = target: Retinaldehyde dehydrogenase 3 (Homo sapiens) (UniProt P47895); assay: qHTS for Inhibitors of the Aldehyde Dehydrogenase Family (ALDH1A3) Confirmatory screens (AID 2061311); further: nearly all actives have a fitted effect of over 60% in size; further: potency means the concentration at half of the fitted maximal effect
[4] = target: Aldehyde dehydrogenase 1A1 (Homo sapiens) (UniProt P00352); assay: qHTS for Inhibitors of the Aldehyde Dehydrogenase Family (ALDH1A1) Confirmatory screens (AID 2061316); further: nearly all actives have a fitted effect of over 65% in size; further: potency means the concentration at half of the fitted maximal effect
[5] = target: Retinal dehydrogenase 2 (Homo sapiens) (UniProt O94788); assay: qHTS for Inhibitors of the Aldehyde Dehydrogenase Family (ALDH1A2) Confirmation screens (AID 2061314); further: nearly all actives have a fitted effect of over 65% in size; further: potency means the concentration at half of the fitted maximal effect
[6] = target: Retinaldehyde dehydrogenase 3 (Homo sapiens) (UniProt P47895); assay: qHTS for Inhibitors of the Aldehyde Dehydrogenase Family (ALDH1A3) Primary screen (AID 2061315); further: potency means the concentration at half of the fitted maximal effect
[7] = BET inhibitor-based combinations targeting novel dependencies in MECOM-rearranged (r) AML: OCI-AML3 cell line (AID 2202232); details: Potency: OCI-AML3 viability; further: nearly all actives have a fitted effect of over 35% in size; further: potency means the concentration at half of the fitted maximal effect
Procedure, shortened: (§1)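 AML cell lines seeded at 500 cells/well, treated with 11-point dose curves for 48 h. Viability by CellTiter-Glo luminescence, normalised to DMSO and empty wells; activity expressed as AUC and per-cell-line Z-transformed AUC.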

[8] = BET inhibitor-based combinations targeting novel dependencies in MECOM-rearranged (r) AML: MV-4-11 cell line (AID 2202233); further: nearly all actives have a fitted effect of over 45% in size; further: potency means the concentration at half of the fitted maximal effect
Procedure, shortened: (§2)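 Cells at 500/well were exposed for 48 hr to MIPE v5.0 drugs as 11-point dose curves. Viability was read by CellTiter-Glo luminescence and normalized to DMSO and empty-well controls. Activity was expressed as AUC and per-cell-line Z-AUC.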

[9] = BET inhibitor-based combinations targeting novel dependencies in MECOM-rearranged (r) AML: HNT-34 cell line (AID 2202234); further: nearly all actives have a fitted effect of over 35% in size; further: potency means the concentration at half of the fitted maximal effect
Procedure, shortened: as §2

[10] = BET inhibitor-based combinations targeting novel dependencies in MECOM-rearranged (r) AML: UCSD-AML1 cell line (AID 2202235); further: nearly all actives have a fitted effect of over 40% in size; further: potency means the concentration at half of the fitted maximal effect
Procedure, shortened: as §2

[11] = BET inhibitor-based combinations targeting novel dependencies in MECOM-rearranged (r) AML: AML-194 cell line (AID 2202237; further: nearly all actives have a fitted effect of over 40% in size; further: potency means the concentration at half of the fitted maximal effect)
Procedure, shortened: as §1

[12] = BET inhibitor-based combinations targeting novel dependencies in MECOM-rearranged (r) AML: SET-2 cell line (AID 2202231); details: SET-2 AML cells viability, CellTiter-Glo luminescence, 48 h; viability: stronger effect = lower value, series mostly up to about 46 µM;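 further: plate controls were DMSO treated cells for no effect and wells without cells for full effect; nearly all actives have a fitted effect of over 35% in size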
Procedure, shortened: as §1

[13] = BET inhibitor-based combinations targeting novel dependencies in MECOM-rearranged (r) AML: AML-191 cell line (AID 2202236;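 further: plate controls were vehicle wells for no effect and wells without cells for full effect; nearly all actives have a fitted effect of over 35% in size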)
Procedure, shortened: as §1

CCOC(=O)c1ccc(O)c2ncc(N3CCC(C(=N)N)CC3)cc12
inactive: Potency [1] | Potency [2] | Potency [4]
active: Potency [3] 8.96 µM

COc1ccc(C2Nc3ccccc3C(=O)N2Cc2cccnc2)cc1COc1ccc(NC(C)=O)cc1 (configuration not stated)
inactive: Potency [2] | Potency [6]
active: Potency [1] 15.8 µM | Potency [5] 10.1 µM

COc1ccc(C2Nc3ccccc3C(=O)N2Cc2ccccc2)cc1COc1ccc(C)cc1 (configuration not stated)
active: Potency [1] 3.98 µM | Potency [5] 5.65 µM
inactive: Potency [2] | Potency [6]

CN(C)c1cccc(-c2csc(N3CCC(C(N)=O)CC3)n2)c1
inactive: Potency [2] | Potency [6]
active: Potency [1] 12.7 µM | Potency [3] 12.7 µM | Potency [4] 11.3 µM

O=[S+]([O-])(NCC#CCSc1nnc(-c2cccc3ccccc23)o1)c1ccc(F)cc1
inactive: Potency [1] | Potency [2] | Potency [5] | Potency [6]

Cc1noc(C)c1-c1ccc2ncnc(NCc3ccc(F)cc3)c2c1
inactive: Potency [2] | Potency [6]
active: Potency [1] 12.6 µM | Potency [3] 12.6 µM | Potency [4] 20.1 µM

N#Cc1c(-c2cccc(O)c2)no[n+]1[O-]
active: Potency [5] 2.52 µM
inactive: Potency [1] | Potency [2] | Potency [6]

Cc1c(Cl)cccc1NS(=O)(=O)c1cc2c(cc1F)NC(=O)CC2
inactive: Potency [1] | Potency [2] | Potency [3] | Potency [6] | Potency [4]

Cc1ccc(-c2no[n+]([O-])c2C#N)cc1
inactive: Potency [1] | Potency [2] | Potency [3] | Potency [6]

CCOC(=O)c1c(-c2ccccc2)no[n+]1[O-]
inactive: Potency [1] | Potency [2] | Potency [3] | Potency [6]

c1cn2cc(-c3ccc4cn[nH]c4c3)nc(Nc3ccc(N4CCOCC4)cc3)c2n1
inactive: Potency [1] | Potency [2] | Potency [3] | Potency [6] | Potency [4]
active: Potency [7] 5.25 µM | Potency [8] 1.66 µM | Potency [9] 4.17 µM | Potency [10] 10.5 µM | Potency [11] 1.32 µM

O=S(=O)(Nc1ccc(O)c2ncccc12)c1ccccc1F
inactive: Potency [2]
active: Potency [1] 4.49 µM | Potency [3] 2.25 µM | Potency [5] 2.83 µM | Potency [4] 2.01 µM

O=C(Nc1ncc([N+](=O)[O-])s1)c1ccccc1O
active: Potency [1] 28.2 µM | Potency [3] 0.449 µM | Potency [6] 2 µM
inactive: Potency [2]

N#Cc1c(-c2ccc(Cl)c([N+](=O)[O-])c2)no[n+]1[O-]
inactive: Potency [6]
active: Potency [1] 2.83 µM | Potency [2] 0.398 µM | Potency [5] 2.83 µM | Potency [4] 7.98 µM

[O-][n+]1onc(-c2ccccc2)c1/C=N/O
inactive: Potency [1] | Potency [2] | Potency [5] | Potency [6] | Potency [4]

O=C(c1ccc(-c2cnc3c(O)cccc3c2)cc1)N1CCNCC1
inactive: Potency [1] | Potency [2] | Potency [5] | Potency [6]

CC(C)(O)C1CC=C(C(=O)OCC2OC(Oc3c(O)cc(C(=O)O)cc3O)C(O)C(O)C2O)CC1 (configuration not stated)
inactive: Potency [1] | Potency [2] | Potency [5] | Potency [6]

Cc1ccc(CN2CCNCC2)cc1NC(=O)CNc1ccc(F)c(F)c1
inactive: Potency [1] | Potency [2] | Potency [3] | Potency [6] | viability [12] 115% | Potency [7] | Potency [8] | Potency [9] | Potency [10] | Potency [13] | Potency [11]
active: Potency [4] 12.7 µM

CNc1oc(-c2ccc3c(c2)OCCO3)nc1C#N
inactive: Potency [1] | Potency [2] | Potency [5] | Potency [6]

O=C1CCc2cc(S(=O)(=O)Nc3cc(F)cc(Cl)c3)c(F)cc2N1
inactive: Potency [1] | Potency [2] | Potency [3] | Potency [6] | Potency [4]

Cc1noc(C)c1N[S+](=O)([O-])c1ccc(NC(=O)Cc2ccc(Cl)c(Cl)c2)cc1
inactive: Potency [2] | Potency [6]
active: Potency [1] 7.08 µM | Potency [3] 6.31 µM

CC(=O)NC(C)c1cc(Cl)c2cccnc2c1O (configuration not stated)
inactive: Potency [1] | Potency [2] | Potency [6]
active: Potency [5] 28.3 µM

NC(=O)C1CCN(c2nc(-c3ccc4c(c3)OCCO4)cs2)CC1
inactive: Potency [1] | Potency [2] | Potency [5] | Potency [6]

O=C(/C=C/c1cccnc1)Nc1cccc([S+](=O)([O-])Nc2ccccc2F)c1
active: Potency [5] 11.3 µM
inactive: Potency [1] | Potency [2] | Potency [6] | Potency [4]

Cc1c(-c2ccccc2)no[n+]1[O-]
inactive: Potency [1] | Potency [2] | Potency [5] | Potency [6] | Potency [4]

N#CNC(=O)c1ccc(-n2cccc2/C=C2\NC(=O)N(CC(=O)Nc3cccc(F)c3)C2=O)cc1
inactive: Potency [1] | Potency [2] | Potency [3] | Potency [6] | Potency [4]

Cc1ccc(-c2cc(C(=O)Nc3cccc(S(N)(=O)=O)c3)c3ccccc3n2)cc1C
inactive: Potency [1] | Potency [2] | Potency [5] | Potency [6]
